In the supplement of paper PMC3414501:
Where a name gives a salt, the structure may show the parent alone. Unmarked numbers belong to inactive results.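 The calls were made as follows: active = HIS4 sensitivity z-score above 5 vs DMSO controls; inactive = score 5 or below.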

What follows are compounds tested on S. cerevisiae NKY1551 his4x/his4B, sporulating (assay: HIS4 meiotic recombination assay sensitivity score (z-score vs DMSO controls); higher = stronger inhibition of sporulation/recombination, active = hit call of the paper).
Method: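 NIH Clinical Collection compounds were added 1:100 from stock (about 100 µM final) to S. cerevisiae. Growth: average doubling time (AvgG) over 24 h of BY4741 (wild-type) or AD1-9 (drug-efflux-pump deficient) in rich media. HIS4: the his4x/his4B heteroallelic recombination reporter strain (SK1) was sporulated 5 h with compound at 30°C, then colony density was read on -his plates after 48 h. Sensitivity score = (compound − mean of 8 DMSO controls)/SD of DMSO controls. Hit cutoffs are >2 for growth and >5 for sporulation.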

Compound | HIS4 meiotic recombination assay sensitivity score
O=C(O[C@@H]1Cc2c(O)cc(O)cc2O[C@@H]1c1cc(O)c(O)c(O)c1)c1cc(O)c(O)c(O)c1 [Epigallocatechin gallate] (stock concentration (mM, diluted 1:100): 10) | 0.29
Cc1cc2c(s1)Nc1ccccc1N=C2N1CCN(C)CC1 [Olanzapine] (stock concentration (mM, diluted 1:100): 9.9) | 1.61
CC(=O)NCCCCCCNC(C)=O [Hexamethylene bisacetamide] (stock concentration (mM, diluted 1:100): 10) | -0.63
COc1ccc(CC2c3cc(OC)c(OC)cc3CC[N+]2(C)CCC(=O)OCCCCCOC(=O)CC[N+]2(C)CCc3cc(OC)c(OC)cc3C2Cc2ccc(OC)c(OC)c2)cc1OC (stereo not given) [Atracurium besylate] (stock concentration (mM, diluted 1:100): 10) | 0.87
COc1ccccc1N1CCN(CC(O)COc2cccc3ccccc23)CC1 (stereo not given) [Naftopidil] (stock concentration (mM, diluted 1:100): 10) | 5.23 (active)
C[C@H](N[C@@H](CCc1ccccc1)C(=O)O)C(=O)N1CCC[C@H]1C(=O)O [Enalaprilat] (stock concentration (mM, diluted 1:100): 10) | -0.11
COc1ccnc(C[S+]([O-])c2nc3cc(OC(F)F)ccc3[nH]2)c1OC (stereo not given) [Pantoprazole sodium] (stock concentration (mM, diluted 1:100): 10) | 0.54
Oc1ccc(C2CNCCc3c2cc(O)c(O)c3Cl)cc1 (stereo not given) [Fenoldopam mesylate] (stock concentration (mM, diluted 1:100): 7.7) | -0.24
CNNCc1ccc(C(=O)NC(C)C)cc1 [Procarbazine hydrochloride] (stock concentration (mM, diluted 1:100): 8.6) | -1.19
C[C@@H]1CN(CCCn2c3ccccc3c3ccccc32)C[C@H](C)N1 [Rimcazole] (stock concentration (mM, diluted 1:100): 10.1) | -2.16
CN1CCc2cc(Cl)c(O)cc2[C@@H](c2ccccc2)C1 (stock concentration (mM, diluted 1:100): 9.9) | 3.2
CC(C)(C)C(O)/C=C/c1ccc2c(c1)OCO2 (stereo not given) [Stiripentol] (stock concentration (mM, diluted 1:100): 10) | 1.81
NC(N)=NC(=O)c1nc(Cl)c(N)nc1N (stock concentration (mM, diluted 1:100): 8.2) | 2.44
COc1ccc(C(=O)NCc2ccc(OCCN(C)C)cc2)cc1OC [Itopride hydrochloride] (stock concentration (mM, diluted 1:100): 8.2) | -1.08
O=C(CCCN1CCC(O)(c2ccc(Cl)cc2)CC1)c1ccc(F)cc1 [Haloperidol] (stock concentration (mM, diluted 1:100): 10) | 7.67 (active)
CN1CCC(=C2c3ccccc3CC(=O)c3sccc32)CC1 [Ketotifen fumarate] (stock concentration (mM, diluted 1:100): 8.9) | 2.1
CC(c1cc2ccccc2s1)N(O)C(N)=O (stereo not given) [Zileuton] (stock concentration (mM, diluted 1:100): 10) | -2.31
CN1CCN(C2=Nc3ccccc3Oc3ccc(Cl)cc32)CC1 [Loxapine succinate] (stock concentration (mM, diluted 1:100): 11) | 7.41 (active)
Nc1nc(O)c2ncn(CCC(CO)CO)c2n1 [Penciclovir] (stock concentration (mM, diluted 1:100): 10) | -0.35
C[C@@H]1C[C@H]2[C@@H]3C[C@H](F)C4=CC(=O)C(Cl)=C[C@]4(C)[C@@]3(F)[C@@H](O)C[C@]2(C)[C@@]1(O)C(=O)CO [Halometasone monohydrate] (stock concentration (mM, diluted 1:100): 10) | -1.12

Compound | HIS4 meiotic recombination assay sensitivity score
C[C@H]1COc2c(N3CCN(C)CC3)c(F)cc3c(=O)c(C(=O)O)cn1c23 [Levofloxacin] (stock concentration (mM, diluted 1:100): 10) | 0.16
N#Cc1ccc(C(c2ccc(C#N)cc2)n2cncn2)cc1 [Letrozol] (stock concentration (mM, diluted 1:100): 10) | -0.01
CN(C)[C@@H]1C(O)=C(C(=O)NCN2CCCC2)C(=O)[C@@]2(O)C(O)=C3C(=O)c4c(O)cccc4[C@@](C)(O)[C@H]3C[C@@H]12 [Rolitetracycline] (stock concentration (mM, diluted 1:100): 10) | 3.05
COCC1=C(C(=O)OC(C)OC(=O)OC(C)C)N2C(=O)[C@@H](NC(=O)/C(=N\OC)c3csc(N)n3)[C@H]2SC1 (stereo not given in full) [Cefpodoxime proxetil] (stock concentration (mM, diluted 1:100): 7.7) | -1.5
O=c1[nH]cnc2c1ncn2[C@H]1CC[C@@H](CO)O1 [Didanosine] (stock concentration (mM, diluted 1:100): 10.1) | 0.35
CN1CCC(=C2c3ccccc3CCc3sccc32)CC1 [Pizotyline] (stock concentration (mM, diluted 1:100): 10) | 9.23 (active)
COc1ccc2[nH]c([S+]([O-])Cc3ncc(C)c(OC)c3C)nc2c1 (stereo not given) [Omeprazole] (stock concentration (mM, diluted 1:100): 10) | -1.05
C[C@@H]1C[C@H]2[C@@H]3CCC4=CC(=O)C=C[C@]4(C)[C@@]3(F)[C@@H](O)C[C@]2(C)[C@H]1C(=O)CO [Desoximetasone] (stock concentration (mM, diluted 1:100): 10) | -1.12
CC(=O)CCCCn1cnc2c1c(=O)n(C)c(=O)n2C [Lomifylline] (stock concentration (mM, diluted 1:100): 10) | -1.26
O=C1CN2Cc3c(ccc(Cl)c3Cl)N=C2N1 [Anagrelide hydrochloride] (stock concentration (mM, diluted 1:100): 8.8) | -0.8
CCCCc1nc(Cl)c(CO)n1Cc1ccc(-c2ccccc2-c2nnn[nH]2)cc1 [Losartan potassium] (stock concentration (mM, diluted 1:100): 9.2) | -1.2
Cc1ccc(O)c([C@H](CCN(C(C)C)C(C)C)c2ccccc2)c1 [Tolterodine tartrate] (stock concentration (mM, diluted 1:100): 6.9) | 4.21
CN[C@H]1CC[C@@H](c2ccc(Cl)c(Cl)c2)c2ccccc21 [Sertraline] (stock concentration (mM, diluted 1:100): 9) | -0.61
COc1ccc(C2CNC(=O)C2)cc1OC1CCCC1 (stereo not given) [Rolipram] (stock concentration (mM, diluted 1:100): 10) | -0.47
CCCN1CCCC[C@H]1C(=O)Nc1c(C)cccc1C [Ropivacaine hydrochloride] (stock concentration (mM, diluted 1:100): 7.7) | 2.62
COc1ccc(-c2oc3c(CC=C(C)C)c(O[C@@H]4O[C@H](CO)[C@@H](O)[C@H](O)[C@H]4O)cc(O)c3c(=O)c2O[C@@H]2O[C@@H](C)[C@H](O)[C@@H](O)[C@H]2O)cc1 [Icariin] (stock concentration (mM, diluted 1:100): 10) | 0.32
Cc1c(O)c(=O)ccn1C [Deferiprone] (stock concentration (mM, diluted 1:100): 10) | -0.12
OCCN1C[C@H](O)[C@@H](O)[C@H](O)[C@H]1CO [Miglitol] (stock concentration (mM, diluted 1:100): 10) | -0.62
CO[C@H]1/C=C/O[C@@]2(C)Oc3c(C)c(O)c4c(O)c(c(/C=N/N5CCN(C6CCCC6)CC5)c(O)c4c3C2=O)NC(=O)/C(C)=C\C=C\[C@H](C)[C@H](O)[C@@H](C)[C@@H](O)[C@@H](C)[C@H](OC(C)=O)[C@@H]1C [Rifapentine] (stock concentration (mM, diluted 1:100): 10) | -0.69
COCc1c(C(C)C)nc(C(C)C)c(/C=C/[C@@H](O)C[C@@H](O)CC(=O)O)c1-c1ccc(F)cc1 [Cerivastatin] (stock concentration (mM, diluted 1:100): 10) | 0.17
